# Measured values published in PubChem BioAssay (NCATS).
# Results filed as inconclusive are left out. Values without a mark were called inactive. Activity calls are given as the source filed them. Calls come from the whole dose curve; as a rule, active = well fitted inhibition curve with a large enough effect; inconclusive = small, poorly fitted or top-dose-only effect; inactive = flat fitted curve, though single readings scatter.
# Target: Tyrosyl-DNA phosphodiesterase 1 (Homo sapiens) (UniProt Q9NUW8)
# Experiment: Confirmation Assay for Inhibitors of Tyrosyl-DNA Phosphodiesterase (TDP1) (AID 489007); note: nearly all actives have a fitted effect of over 40% in size
# Conditions: recombinant human TDP1 enzymatic activity, dose-response
# Method in brief: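 AlphaScreen read-out: streptavidin donor and anti-FITC acceptor beads (10 ug/ml) bind intact substrate, so Tdp1 removal of tyrosine-FITC lowers signal. Enzyme 1 nM, substrate 15 nM, 5 min reaction at room temperature after 15 min compound preincubation.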
# Potency is the fitted concentration of half-maximal effect.
# Sequence of Tyrosyl-DNA phosphodiesterase 1 (Homo sapiens) (Q9NUW8 whole entry, looked up): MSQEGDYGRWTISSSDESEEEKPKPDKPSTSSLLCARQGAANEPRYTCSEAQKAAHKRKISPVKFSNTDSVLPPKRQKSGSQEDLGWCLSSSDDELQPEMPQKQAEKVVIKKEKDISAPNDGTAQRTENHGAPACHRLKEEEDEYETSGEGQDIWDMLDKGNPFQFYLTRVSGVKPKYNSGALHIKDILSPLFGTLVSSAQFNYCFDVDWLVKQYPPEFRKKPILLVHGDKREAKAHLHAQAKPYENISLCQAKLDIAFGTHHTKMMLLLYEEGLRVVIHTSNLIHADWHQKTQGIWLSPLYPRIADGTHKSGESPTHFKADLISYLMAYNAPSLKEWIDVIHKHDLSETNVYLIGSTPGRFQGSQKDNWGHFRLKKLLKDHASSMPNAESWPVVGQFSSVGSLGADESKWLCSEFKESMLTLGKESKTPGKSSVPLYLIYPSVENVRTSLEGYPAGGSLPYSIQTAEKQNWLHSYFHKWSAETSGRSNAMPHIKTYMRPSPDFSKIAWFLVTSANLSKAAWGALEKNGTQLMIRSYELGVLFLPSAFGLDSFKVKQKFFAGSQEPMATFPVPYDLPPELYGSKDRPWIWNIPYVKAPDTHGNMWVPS
compound,measurement,value
O=C(O)c1cccc(-n2cccc2/C=C2/NC(=O)N(Cc3ccccc3F)C2=O)c1,Potency,8.91 µM (active)
